Laboratory results from PubChem BioAssay AID624491 (Broad Institute, 2012).
In all, about 1,800 compounds went through this assay and about 1,400 (78%) were called active. Another 2% or so got no clear call; they are omitted.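 How the source made its calls: active means fitted curve crossing a set activation limit at or below the highest valid dose tested; inconclusive means flat fit at 30 to 70% activation, or poor fit; inactive means the rest, including signal decreases.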 The set was probably picked from earlier hits. The list is a sample of the results. Measured potencies and affinities stand elsewhere.

Test: blockers of NLG process in reporter cells – D54 ERlucT cells, luminescence, cherry-picks, dose response (AID 624491);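 further: signal gain reflects blocked N-linked glycosylation of a luciferase reporter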
Details: D54 ERlucT glycosylation luciferase reporter, 24 h, 100% = twice neutral-control luminescence; series mostly up to 19.5 µM

Activation (NLG inhibition), inactive:
O=C(CC(O)c1ccncc1)c1ccccc1O (configuration not stated)
COc1ccc(Cl)cc1/C=C/c1ccc2cccc(O)c2n1
CCOC(=O)c1[nH]c2ccc(F)cc2c1NC(=O)C(C)N1CCc2cc(OC)c(OC)cc2C1 (configuration not stated)
C#CC(=O)CC1(CN(Cc2ccccc2)C(=O)OC(C)(C)C)CCCCC1
CCN(CC(=O)Nc1ccccc1OC)CC(=O)Nc1ccccc1-c1ccccc1
COC(=O)c1cc(=O)n(Cc2ccc3c(c2)OCO3)c(=Nc2ccc(F)c(Cl)c2)s1
CC1=C([N+](=O)[O-])C(c2ccccc2)C2=C(N1)c1ccccc1C2=O (configuration not stated)
COc1cc2cc(/C=C/C(=O)c3ccco3)c(Cl)nc2cc1OC
COc1ccc([N+](=O)[O-])cc1NC(=O)CCN1CCN(CCO)CC1
NC(=O)CC(NC(=O)Cc1ccc(Cl)cc1)c1ccc(NC2CC3CCC2C3)c([N+](=O)[O-])c1 (configuration not stated)
NC(=O)CC(NC(=O)c1ccc(Br)cc1)c1ccc(N2CCCCCCC2)c([N+](=O)[O-])c1 (configuration not stated)
NC(=O)CC(NC(=O)Cc1ccc(Br)cc1)c1ccc(NCc2cc(F)ccc2F)c([N+](=O)[O-])c1 (configuration not stated)
NC(=O)CC(NC(=O)Cc1ccc(Br)cc1)c1ccc(NC2CCCC2)c([N+](=O)[O-])c1 (configuration not stated)
CC(C)Nc1ccc(C(CC(N)=O)NC(=O)Cc2ccc(Br)cc2)cc1[N+](=O)[O-] (configuration not stated)
CCCOc1ccc(F)cc1-c1cc(C(=O)Nc2ccc(C(C)C)cc2)[nH]n1
Oc1c(Br)cc(Br)cc1CNc1cccc2cccnc12
Nc1c(C(=O)Nc2ccc(S(=O)(=O)N3CCCC3)cc2)sc2nc3cc4c(cc3cc12)CCC4
c1ccc2c(-c3nc4ccccc4[nH]3)cccc2c1
CCc1nn(C(C)C(=O)N2CCN(c3ccc(OC)cc3)CC2)c(=O)c2cc3occc3n12 (configuration not stated)
COc1cccc(C(=O)Nc2ccc3c(c2)C(=O)c2ccccc2C3=O)c1
O=C(Nc1ccccc1-c1ccccc1)C1CCCC1
CC#CC#Cc1cccc(=O)o1
O=C(/C=C/c1ccccc1)c1ccc2c3c(cccc13)CC2
Cc1cc(NC(=O)CSc2nc3ccccc3c(=O)n2C2CCCC2)no1
Cc1cc(NC(=O)/C=C/C(=O)N(CC(=O)NC2CCCC2)c2ccc(F)cc2)no1
Nc1nc(Nc2ccccc2)sc1C(=O)c1ccccc1
COc1ccccc1N1CCN(C(=O)c2ccc(Cl)c(S(=O)(=O)NCc3ccco3)c2)CC1
COc1cc2ccccc2cc1C(=O)N1CCc2ccccc21
CCOc1ccc(S(=O)(=O)Nc2cc(OC)ccc2OC)cc1
COCCCNC(=O)c1cccc2c(-c3ccc(O)c(OC)c3)coc12
COc1cc(-c2nc3cnccn3c2Nc2ccc(C)cc2)ccc1O
COc1cc(OC)cc(C(=O)NNC(=O)c2ccc3ccccc3n2)c1
CC(C)[n+]1ccn(C2=C([O-])c3ccccc3C(=O)/C2=N\S(=O)(=O)c2ccccc2)c1
CC(C)c1ccc(NC(=O)[C@@H](NC(=O)N2CC(=O)Nc3ccccc32)C(C)C)cc1
CCC(C)[C@H](NC(=O)N1CC(=O)Nc2ccccc21)C(=O)Nc1ccccc1C (some centres not stated)
O=C(CNC(=O)N1CC(=O)Nc2ccccc21)NCCCc1ccccc1
O=C(Nc1cccc2ncccc12)c1ccc([N+](=O)[O-])o1
O=C(Nc1cccc(-c2nc3ncccc3o2)c1)c1sc2ccccc2c1Cl
C(=N\Nc1nc2ccccc2[nH]1)/c1ccc2ncccc2c1
COc1ccc(/C=C/C(=O)c2ccccc2)cc1COc1ccccc1F
CC(=O)Nc1cccc(-c2ccnc3c2CC(C)(C(=O)NCc2cccc(Cl)c2)O3)c1 (configuration not stated)
CC1(C(=O)NCC2CC2)Cc2c(-c3cccc(C(F)(F)F)c3)ccnc2O1 (configuration not stated)
CC1(C(=O)NCC2CCOCC2)Cc2c(-c3cccc(C(F)(F)F)c3)ccnc2O1 (configuration not stated)
Cc1nc(C)c(C(=O)N/N=C/c2c[nH]c3ccccc23)s1
CCOc1ccc(C(C)=O)cc1COc1cccnc1[N+](=O)[O-]
O=C(Oc1c(Cl)cc(Cl)c2cccnc12)c1ccco1
COc1ccccc1NC(=O)c1ccc(-c2ccc(Br)cc2)o1
Cc1ccc(OCCNC(=O)c2cccc(S(=O)(=O)NCc3ccccc3)c2)cc1
CCCCn1c(SCC(=O)Nc2cc(C(F)(F)F)cc(C(F)(F)F)c2)nnc1C(CC)N(C)C (configuration not stated)
COc1ccc(Oc2ccc(/C=C/C(=O)c3cccc(OC)c3)cc2[N+](=O)[O-])cc1
Cc1cnc2cc(Cl)c(Cl)cc2n1
CCOC(=O)C1=C(C)N=C2SC=C(C)N2C1c1ccc(OC)cc1 (configuration not stated)
COc1ccc(CCNC(=O)c2cc(-c3ccco3)on2)cc1OC
O=C(C=Cc1cccnc1)c1ccccc1
O=C(/C=C/c1cccnc1)c1ccc(F)c(F)c1
O=C(/C=C/c1ccccc1Cl)c1ccc(O)cc1
CCOC(=O)c1[nH]c(C)c(C(=O)c2ccc(C)cc2)c1C
